Experimental data published in PubChem BioAssay (NCI).
The panel holds about 83,000 compounds, 20% with a hit somewhere; the sample as a whole holds those more often.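 Growth was measured after 48 h exposure to one concentration of compound in 96-well plates. Values under 10 count as active.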 Calls of active or inactive are those of the source.

Columns and labels:
Assay in all cases: NCI-60 one-dose screen, 48 h (100 = growth as untreated, 0 = no growth, -100 = all killed)
NCI-H23 lung = conditions: 10 µM
NCI-H522 lung = conditions: 10 µM
K-562 leukemia = conditions: 10 µM
MDA-MB-231 breast = conditions: 10 µM
RXF 393 renal = conditions: 10 µM
U251 CNS = conditions: 10 µM
LOX IMVI melanoma = conditions: 10 µM
CAKI-1 renal = conditions: 10 µM
MOLT-4 leukemia = conditions: 10 µM
SR leukemia = conditions: 10 µM
OVCAR-3 ovarian = conditions: 10 µM
HS 578T breast = conditions: 10 µM
T-47D breast = conditions: 10 µM
SW-620 colon = conditions: 10 µM
MDA-MB-468 breast = conditions: 10 µM unless noted
PC-3 prostate = conditions: 10 µM
NCI-H460 lung = conditions: 10 µM
OVCAR-5 ovarian = conditions: 10 µM
EKVX NSCLC = conditions: 10 µM
NCI-H226 lung = conditions: 10 µM

Measured: growth

C[C@H]1[C@H](OC(=O)CCC(=O)Nc2cnccn2)O[C@@H]2OC3(C)CC[C@H]4[C@H](C)CC[C@@H]1[C@@]24OO3
active: NCI-H522 lung -13.6% | LOX IMVI melanoma -72.9% | SR leukemia 4.95%
inactive: NCI-H23 lung 25.9% | K-562 leukemia 14.9% | MDA-MB-231 breast 83.7% | RXF 393 renal 49% | U251 CNS 42.6% | CAKI-1 renal 42.8% | MOLT-4 leukemia 27.6% | OVCAR-3 ovarian 34.6% | HS 578T breast 29.2% | T-47D breast 22.1% | SW-620 colon 21.8% | MDA-MB-468 breast 50.7%

O=C(/C=C/c1ccc(Cl)cc1Cl)c1nc2ccccc2n1Cc1ccc(Br)cc1
inactive: NCI-H23 lung 72.3% | NCI-H522 lung 88.2% | K-562 leukemia 53.5% | RXF 393 renal 58.2% | U251 CNS 45% | PC-3 prostate 67.1% | MOLT-4 leukemia 15.4% | SR leukemia 14.4% | T-47D breast 44.4% | MDA-MB-468 breast 48.9%

CC1=C(CCC=O)C2=C(C)C3(CC3)[C@@](C)(O)C(=O)C2=C1
active: NCI-H23 lung -86% | NCI-H460 lung -42.6% | NCI-H522 lung -90% | MDA-MB-231 breast -99.2% | RXF 393 renal -95.3% | U251 CNS -99.6% | LOX IMVI melanoma -94.8% | CAKI-1 renal -100% | OVCAR-5 ovarian -95.8% | HS 578T breast -8.94% | SW-620 colon -74.9% | MDA-MB-468 breast -86.5%

COCCOCCOCCOc1ccc(-n2cc(CCCN(CCNc3ccnc4cc(Cl)ccc34)C(=O)CCC(=O)O[C@@H]3O[C@@H]4OC5(C)CC[C@H]6[C@H](C)CC[C@@H]([C@H]3C)[C@@]46OO5)nn2)cc1
inactive: NCI-H23 lung 47.9% | NCI-H460 lung 52% | K-562 leukemia 17.2% | MDA-MB-231 breast 73.5% | RXF 393 renal 33.6% | PC-3 prostate 32.3% | EKVX NSCLC 53.5% | CAKI-1 renal 39.7% | OVCAR-3 ovarian 35.3% | HS 578T breast 34.9% | SW-620 colon 30%
active: LOX IMVI melanoma 1.51% | MOLT-4 leukemia 7.21% | SR leukemia -5.07%

O=C(/C=C/c1ccccc1)c1nc2ccccc2n1Cc1ccc(Br)cc1
active: NCI-H23 lung -71.5% | NCI-H460 lung -47% | K-562 leukemia -17.2% | RXF 393 renal -94.8% | PC-3 prostate -31% | EKVX NSCLC -89.2% | MOLT-4 leukemia -12% | SR leukemia -19.5% | OVCAR-3 ovarian -72.5% | MDA-MB-468 breast -93.1%

CC[C@]12C=CCN3CC[C@@]4(c5ccc(OC)cc5N(C)[C@H]4[C@@](O)(C(=O)OC)[C@@H]1OC(=O)CCCC[P+](c1ccc(OC)cc1)(c1ccc(OC)cc1)c1ccc(OC)cc1)[C@@H]32
inactive: SR leukemia 23.2%
active: NCI-H23 lung -90.7% | NCI-H522 lung -81.9% | K-562 leukemia 1.01% | MDA-MB-231 breast -97.4% | RXF 393 renal -90.4% | U251 CNS -95.9% | PC-3 prostate -37.2% | LOX IMVI melanoma -96.4% | CAKI-1 renal -78.5% | MOLT-4 leukemia -26.2% | OVCAR-3 ovarian -71.8% | HS 578T breast -67.5% | SW-620 colon -88.7% | MDA-MB-468 breast -92.7%

O=C(/C=C/c1ccccc1Cl)c1nc2ccccc2n1Cc1ccc(F)cc1
active: NCI-H23 lung -78.2% | K-562 leukemia -25.9% | RXF 393 renal -97.8% | U251 CNS -87.5% | PC-3 prostate -57.3% | EKVX NSCLC -91.6% | CAKI-1 renal -40.5% | MOLT-4 leukemia -16.2% | SR leukemia -27.9% | OVCAR-5 ovarian -66.3% | MDA-MB-468 breast -94.1%

CC1=C2C(=C[C@@](C)(COP(=O)(Oc3ccccc3)Oc3ccccc3)[C@@H]2O)C(=O)[C@@](C)(O)C12CC2
inactive: SW-620 colon 29.8%
active: NCI-H23 lung -84.6% | NCI-H460 lung -35.4% | NCI-H522 lung -93.4% | MDA-MB-231 breast -79.2% | RXF 393 renal -95.6% | LOX IMVI melanoma -76.3% | EKVX NSCLC -52.5% | CAKI-1 renal -19.5% | OVCAR-3 ovarian -75.4% | HS 578T breast -25.2% | T-47D breast -47.8% | MDA-MB-468 breast -89.8%

CC[C@]12C=CCN3CC[C@@]4(c5ccc(OC)cc5N(C)[C@H]4[C@@](O)(C(=O)OC)[C@@H]1OC(=O)CCC[P+](c1ccc(F)cc1)(c1ccc(F)cc1)c1ccc(F)cc1)[C@@H]32
inactive: NCI-H23 lung 35.5% | K-562 leukemia 21.6% | MDA-MB-231 breast 22% | PC-3 prostate 16.7% | LOX IMVI melanoma 31% | MOLT-4 leukemia 37.1% | SR leukemia 42.6% | HS 578T breast 19.1% | T-47D breast 10.4% | SW-620 colon 45.3%
active: NCI-H522 lung -17.7% | RXF 393 renal -10.4% | MDA-MB-468 breast -74.6%

C[C@H]1[C@H](OC(=O)CCC(=O)N(CCCc2cn(-c3ccc(CN4CCOCC4)cc3)nn2)CCNc2ccnc3cc(Cl)ccc23)O[C@@H]2OC3(C)CC[C@H]4[C@H](C)CC[C@@H]1[C@@]24OO3
inactive: NCI-H23 lung 45.3% | MDA-MB-231 breast 42.5% | U251 CNS 13.3% | CAKI-1 renal 21.4% | T-47D breast 25.4% | SW-620 colon 25.5% | MDA-MB-468 breast 29%
active: K-562 leukemia 4.56% | RXF 393 renal 7.45% | LOX IMVI melanoma 7.19% | MOLT-4 leukemia -4.26% | SR leukemia -17.8% | HS 578T breast 9.17%

CC(=O)Oc1ccccc1C(=O)[Se]C(=NC(C)C)NC(C)C
active: NCI-H226 lung -67.2% | NCI-H460 lung -70.2% | NCI-H522 lung -97% | K-562 leukemia -29.6% | MDA-MB-231 breast -50.5% | RXF 393 renal -98.3% | PC-3 prostate -62.9% | LOX IMVI melanoma -80% | EKVX NSCLC -94% | MOLT-4 leukemia -15.4% | SR leukemia -27.5% | OVCAR-5 ovarian -66.5% | OVCAR-3 ovarian -93.7% | HS 578T breast -15.6% | SW-620 colon -72.4% | MDA-MB-468 breast -64.4%

COc1ccc(/C=C/C(=O)c2nc3ccccc3n2Cc2ccc(Br)cc2)cc1
inactive: NCI-H23 lung 61.9% | K-562 leukemia 21.1% | RXF 393 renal 83.6% | EKVX NSCLC 52.5% | MOLT-4 leukemia 20.7% | SR leukemia 25.6% | OVCAR-5 ovarian 89.6% | MDA-MB-468 breast 16.9%

COc1ccc2cc([C@H](C)C(=O)[Se]CCC#N)ccc2c1
inactive: T-47D breast 12%
active: NCI-H226 lung -49.9% | NCI-H522 lung -95.6% | K-562 leukemia 4.12% | MDA-MB-231 breast -59.9% | RXF 393 renal -82.3% | LOX IMVI melanoma -66.6% | EKVX NSCLC -83.7% | CAKI-1 renal -94% | MOLT-4 leukemia 5.75% | SR leukemia 0.13% | OVCAR-5 ovarian -31.8% | HS 578T breast -10.2% | SW-620 colon -22.9% | MDA-MB-468 breast -56.6%

COc1cc(OC)c(S(=O)(=O)N(CCCl)CCCl)cc1C(=O)/C=C/c1ccc(C)cc1
active: RXF 393 renal -17.9% | LOX IMVI melanoma -24%
inactive: NCI-H460 lung 31.9% | NCI-H522 lung 82.6% | K-562 leukemia 70.9% | MDA-MB-231 breast 35% | MOLT-4 leukemia 82.4% | SR leukemia 53.6% | OVCAR-5 ovarian 91.7% | OVCAR-3 ovarian 112% | HS 578T breast 56.8% | SW-620 colon 82.8% | MDA-MB-468 breast 68.6%

C#CC[Se]C(=O)c1ccc(C(=O)[Se]CC#C)s1
inactive: NCI-H226 lung 76.5% | NCI-H460 lung 40.9% | NCI-H522 lung 99.8% | K-562 leukemia 89.6% | MDA-MB-231 breast 95% | RXF 393 renal 101% | LOX IMVI melanoma 93.1% | EKVX NSCLC 48.4% | CAKI-1 renal 106% | MOLT-4 leukemia 101% | SR leukemia 26.8% | OVCAR-3 ovarian 84.5% | HS 578T breast 92.4% | T-47D breast 88.8% | SW-620 colon 98.2% | MDA-MB-468 breast 64.5%

C[C@H]1[C@H](OC(=O)CCC(=O)N(CCCc2cn(-c3ccc([N+](=O)[O-])cc3)nn2)CCNc2ccnc3cc(Cl)ccc23)O[C@@H]2OC3(C)CC[C@H]4[C@H](C)CC[C@@H]1[C@@]24OO3
inactive: NCI-H23 lung 43.4% | MDA-MB-231 breast 50.2% | RXF 393 renal 26.1% | U251 CNS 55.9% | PC-3 prostate 41.2% | LOX IMVI melanoma 21.7% | CAKI-1 renal 37.4% | HS 578T breast 52.8% | T-47D breast 37.1% | SW-620 colon 38% | MDA-MB-468 breast 31.2%
active: K-562 leukemia 8.36% | MOLT-4 leukemia 2.71% | SR leukemia -15.2%

CC[C@@]12CC(C(=O)OC)=C3Nc4cc5c(cc4[C@@]34CCN(C[C@H]3O[C@H]31)[C@@H]24)[C@@H]1[C@H](O5)[C@@H](O)[C@@]2(CC)CC(C(=O)OC)=C3Nc4cc(OC)ccc4[C@@]34CCN1[C@@H]24
active: NCI-H23 lung 1.41% | K-562 leukemia 2.66% | RXF 393 renal -37.8% | LOX IMVI melanoma -64.9% | MOLT-4 leukemia -4.22% | SR leukemia -16.2% | HS 578T breast -6.21% | MDA-MB-468 breast -56.3%
inactive: NCI-H460 lung 15.9% | MDA-MB-231 breast 18% | EKVX NSCLC 31.3% | OVCAR-5 ovarian 34.3% | SW-620 colon 16.3%

CC(C)N=C([Se])NC(=O)c1ccccc1
inactive: K-562 leukemia 15.9%
active: NCI-H460 lung -25.8% | MDA-MB-231 breast -48.6% | RXF 393 renal -83.7% | U251 CNS -59.4% | PC-3 prostate -21.8% | LOX IMVI melanoma -37.3% | CAKI-1 renal -80.7% | MOLT-4 leukemia 2.86% | SR leukemia -9.62% | OVCAR-3 ovarian -61% | HS 578T breast -2.5% | T-47D breast -34.6% | SW-620 colon -20.9% | MDA-MB-468 breast -46%

CC12CCC3(CCC(=O)NCCCNc4ccnc5cc(Cl)ccc45)[C@@](C)(OO[C@]3(C)O1)O2
active: NCI-H23 lung -43.6% | NCI-H460 lung 7.06% | MDA-MB-231 breast -23.4% | RXF 393 renal -47.1% | U251 CNS -28.8% | LOX IMVI melanoma -78.1% | EKVX NSCLC 4.65% | CAKI-1 renal -25% | MOLT-4 leukemia 7.04% | SR leukemia 2.39% | MDA-MB-468 breast -38.3%
inactive: K-562 leukemia 14.4% | OVCAR-3 ovarian 30.8% | HS 578T breast 11.4% | T-47D breast 36.9% | SW-620 colon 28.9%

CC(=C\C(=O)Oc1ccc2c3c1OC1C(O)CCC4(O)C(C2)N(CC2CCC2)CCC314)/C=C1\CCCc2ccccc21 (stereo not given)
active: LOX IMVI melanoma 5.47% | MDA-MB-468 breast -15.4%
inactive: NCI-H23 lung 64.3% | NCI-H522 lung 47.2% | K-562 leukemia 19.7% | MDA-MB-231 breast 75.3% | RXF 393 renal 37.7% | CAKI-1 renal 41.7% | MOLT-4 leukemia 31.1% | OVCAR-5 ovarian 72.1% | HS 578T breast 59.8% | T-47D breast 24.4% | SW-620 colon 28.4%
